ATXN2 expr inh: Primary qHTS for Inhibitors of ATXN expression. HEK-293 ATXN2-luciferase reporter, luminescence, 24 h. AID 1745845, 2022. actives 0.72% (n = 360,000). Potency, µM (titrated, usually from 57 µM), for inactives: at the highest dose activity change, negative = inhibition, usual class: inhibitors; further: on the % scale 0 is the no-effect control and ±100 the full control effect; nearly all actives have a fitted effect of over 55% in size
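qHTS (up to 57 uM final) was run with 24 h compound exposure of reporter cells at 37 °C. Each well was multiplexed: SteadyGlo luminescence measured ATXN2-luciferase expression after a fluorogenic Gly-Phe-AFC viability readout (25 uM final).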
S2 tox: Viability Counterscreen for Primary qHTS for Inhibitors of ATXN expression | S2 cells (HEK-293 line with an ATXN2-luciferase reporter) viability, CellTiter-Fluor protease fluorescence, 24 h | Potency, µM (doses to about 56.7 µM), actives largely listed as cytotoxic | actives 0.49% (n = 400,000); further: nearly all actives have a fitted effect of over 40% in size
TDP1 cell noCPT: qHTS for Inhibitors of human tyrosyl-DNA phosphodiesterase 1 (TDP1): qHTS in cells in absence of CPT. DT40 Tdp1-/- hTDP1 cells, no CPT, ATP luminescence, 48 h. Potency, µM (highest dose often 46.2 µM), inactives show at the top dose activity change, negative = growth inhibition, usual class: inhibitors. actives 15% (n = 420,000). AID 686978, 2013; further: on the % scale 0 is the no-effect control and ±100 the full control effect; nearly all actives have a fitted effect of over 55% in size
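Luminescent ATP content (CellTiter-Glo) served as the growth readout. Knockout chicken DT40 cells expressing human TDP1 were exposed to compounds without camptothecin for a minimum 48 hr at 37 °C.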
TDP1 cell CPT: qHTS for Inhibitors of human tyrosyl-DNA phosphodiesterase 1 (TDP1): qHTS in cells in presence of CPT. chicken DT40 Tdp1-/-;hTDP1 cells + 20 nM CPT, ATP luminescence, 48 h. Potency, µM (titrated, usually from 46.2 µM), without a hit: at the top dose activity change, negative = growth inhibition, actives largely listed as inhibitors. actives 12% (n = 420,000). AID 686979, 2013; further: on the % scale 0 is the no-effect control and ±100 the full control effect; nearly all actives have a fitted effect of over 55% in size
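Chicken DT40 Tdp1-/- cells stably complemented with human TDP1 were seeded at 400 cells/well in medium containing 20 nM camptothecin, exposed to pin-transferred compounds, and grown at 37 °C for at least 48 hr. Viability was read as ATP luminescence.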
HepG2 tox: qHTS for Inhibitors of TGF-b: Cytotox Counterscreen; HepG2 CAGA-GFP viability, ATP luminescence, 18 h; Potency, µM (series often up to 46.1 µM), for the others: at the top dose activity change, negative = cytotoxicity, hits mostly cytotoxic; actives 0.76% (n = 410,000); AID 588856, 2011
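CellTiter-Glo luminescence gave cytotoxicity after 18 hours at 37 degrees C. The cells were HepG2 CAGA-GFP in 1% FBS DMEM, stimulated with 500 pg/mL TGF-beta after compound addition. %Activity was normalised to no-cell wells (complete cell-killing) and DMSO (no toxicity), and curves were fitted and classified.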
TGFb SMAD3 inh: qHTS for Inhibitors of TGF-b. Potency, µM (doses to about 46.1 µM), inactives show at the top dose activity, negative = inhibition, actives largely listed as inhibitors. actives 1.2% (n = 410,000). HepG2 CAGA-GFP TGF-b/SMAD3 reporter, GFP fluorescence, 18 h; TGF-beta stimulated, 500 pg/mL final; further: on the % scale 0 is the no-effect control and ±100 the full control effect; nearly all actives have a fitted effect of over 65% in size
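First, reporter cells (HEPG2 CAGA-GFP) rested 2 h at 37 degrees C. Next, compounds were pinned in and TGF-beta added to 500 pg/mL final. After 18 h, GFP was imaged per cell and summed per well.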
Numbers without * were called inactive; i = inactive; ? = inconclusive; . = no result given; ! = a repeat was not active; [ ] = another dose, or the depositor's remark. In the library only some 17% were active in any assay of this set; here they are far more common. The call rests on the fitted dose curve; in most records, active means well fitted curve in the direction sought with a large enough effect; inconclusive means small, poorly fitted or top-dose-only effect, or another doubt; inactive means no such curve, though single readings can be large; an effect the other way counts as inactive or inconclusive. Potency means the concentration at half of the fitted maximal effect.

SMILES	ATXN2 expr inh	S2 tox	TDP1 cell noCPT	TDP1 cell CPT	HepG2 tox	TGFb SMAD3 inh
CCCSCCCNC(=O)C1CCN(c2nc3ccccc3nc2C(F)(F)F)CC1	1.0%	i	16.4µM*	20.6µM*	-5.4%	?
COc1ccc(N2CCN(C(=O)c3oc4ccccc4c3NC(=O)Cc3cccc(OC)c3)CC2)cc1	-12.7%	i	?	?	-8.3%	14.7%
CN1CCCN(c2ccc([N+](=O)[O-])cc2)CC1	-5.7%	?	-4.6%	-4.3%	-24.9%	-14.9%
Cc1nc2ccccn2c1-c1csc(NCc2ccco2)n1	-0.6%	?	20.6µM*	13µM*	-35.5%	-6.2%
C[C@H](CO)N1C[C@H](C)[C@@H](CN(C)S(=O)(=O)c2ccc(F)cc2)Oc2ccc(NC(=O)Nc3ccccc3)cc2C1=O	-12.2%	?	14.6µM*	?	4.0%	-42.9%
O=C(CN1C(=O)CSc2ccc(S(=O)(=O)N3CCCCCC3)cc21)NCCc1ccccc1	-3.8%	?	23.1µM*	?	-2.1%	-1.1%
CN1CCC(C2(O)c3ccccc3CCc3ccccc32)CC1	35.3%	?	?	18.4µM*	12.6%	14.8%
Cc1cc(NC(=O)CCCN2C(=O)c3cccnc3C2=O)no1	1.9%	i	25.9µM*	20.6µM*	-68.4%	19.0%
CC1CCc2c(sc3nc(SCC(=O)NCc4ccco4)nc(N)c23)C1 (stereo not given)	76.3%	i	13µM*	18.4µM*	-9.0%	10.9%
CC(=O)c1cc(-c2ccc(F)cc2)n(CC(=O)NCc2ccc(C)cc2)c1C	.	.	8.2µM*	16.4µM*	-3.1%	0.0%
Oc1ccc(Cl)cc1CNCc1ccc(F)c(F)c1	-1.6%	i	-22.5%	?	-10.4%	-11.6%
CCCNc1nc2nc3ccccn3c(=O)c2cc1C(=O)NCCN1CCOCC1	-6.5%	i	-10.9%	11.3%	-4.9%	1.7%
CCOC(=O)N1CCN(CCC(=O)c2ccc(Br)cc2)CC1	17.4%	i	7.31µM*	2.91µM*	-29.1%	-26.7%
c1ccc(CCCNc2ncnc3nc[nH]c23)cc1	11.4%	i	20.6µM*	?	-82.0%	?
C[C@H]1CN=C(Nc2ccccc2)N1CC1CCCCCC1	-7.8%	i	13µM*	18.4µM*	-9.6%	-4.2%
Cc1ccc(C(=O)N/C(=C\c2ccco2)C(=O)N2CC(C)OC(C)C2)cc1C (stereo not given)	4.1%	i	0.6%	-13.8%	5.9%	-1.7%
CCOc1ccc(Nc2nnc(SCc3nc4ccccc4c(=O)[nH]3)s2)cc1	.	i	18.4µM*	18.4µM*	-16.8%	-25.4%
Cc1ccc(S(=O)(=O)CCC(=O)Nc2ccccc2N2CCCC2)cc1	-14.1%	i	-6.1%	?	-31.9%	-3.8%
CCCCn1c(=O)[nH]c(=O)c2c1nc(-c1ccc([N+](=O)[O-])cc1)n2CC	-9.0%	i	?	?	-2.1%	4.1%
O=C(c1ccc2c(c1)OCO2)N(Cc1ccco1)C1(C(=O)NC2CCCCC2)CCCCC1	-31.8%	?	16.4µM*	11.6µM*	-5.0%	1.0%
C[C@H](CO)N1C[C@H](C)[C@@H](CN(C)S(=O)(=O)c2ccccc2)Oc2c(NC(=O)NC3CCCCC3)cccc2C1=O	-17.4%	?	?	18.4µM*	-4.0%	-0.2%
CCOc1ccc(NC(=O)CCCn2c(C)c3cnn(-c4ccccc4)c(=O)c3c2C)cc1	-4.5%	i	?	?	5.7%	-7.9%
Cc1cc(C(=O)c2ccc(Cl)cc2)c(NC(=O)CCl)s1	?	.	7.31µM*	8.2µM*	2.6%	-27.0%
O=C(CNC(=O)c1cccc(F)c1)N/N=C/c1ccc([N+](=O)[O-])s1	.	?	5.8µM*	18.4µM*	-126.2%	?
COc1ccc(Cl)cc1NC(=O)c1nnn(CC(=O)Nc2ccc(OC)c(OC)c2)c1N	.	i	-0.3%	4.0%	-2.5%	-3.0%
SMILES	ATXN2 expr inh	S2 tox	TDP1 cell noCPT	TDP1 cell CPT	HepG2 tox	TGFb SMAD3 inh
C[C@@H]1CC(=O)NN=C1c1ccc(NN=C(C#N)C#N)cc1	27.3µM*!	25.1µM*	9.44µM*	10.6µM*	.	.
COc1ccc(C)cc1S(=O)(=O)N1CCCC(C(=O)N2CCOCC2)C1 (stereo not given)	1.9%	i	19.1%	-1.3%	3.2%	0.0%
O=C(c1ccc(F)cc1Cl)N1CCN(S(=O)(=O)c2cccs2)CC1	-8.6%	i	-20.2%	-17.3%	-6.2%	15.4%
COC1=C(Nc2ccccc2)C(=O)c2ccccc2C1=O	-18.7%	?	11.6µM*	11.6µM*	-95.1%	15.8µM*
COc1ccc(-c2nc3sc(CCNC(=O)C(=O)Nc4ccccc4C#N)c(C)n3n2)cc1	.	.	-20.5%	-9.0%	9.1%	-2.1%
O=C(COc1ccccc1)Nc1ccc(Cl)c(-c2nc3ncccc3o2)c1	14.2%	i	-12.4%	-24.8%	-0.2%	7.3%
CC(=O)N1CCN(S(=O)(=O)c2cccc(C(=O)NCCC3=CCCCC3)c2)CC1	0.0%	i	-18.5%	2.91µM*	-4.4%	1.3%
COc1ccc(-c2cn3cc(C)ccc3n2)cc1OC	-10.9%	?	?	0.2%	-39.9%	-18.8%
CC(C)CCNC(=O)c1c2c(nc3ccccc13)C(=O)N(C1CCCCC1)C2	.	.	?	?	-0.9%	12.6%
O=C(NCC(c1cccnc1)N1CCN(c2ccc(F)cc2)CC1)C1CCCCC1 (stereo not given)	5.3%	i	?	?	-2.5%	24.7%
N#C/C(=C\c1ccc(-c2ccc(C(=O)O)cc2)o1)c1nc2ccccc2[nH]1	49.4%[11.3 µM]	i	?	?	-1.2%	9.2%
CC(=O)Nc1cccc(OCC(O)Cn2cnc3ccccc32)c1 (stereo not given)	3.4%	i	-3.5%	-15.1%	3.0%	0.0%
O=C(Nc1cccc2ncccc12)c1cc([N+](=O)[O-])ccc1Cl	-18.3%	i	?	?	-17.4%	1.9%
CC(C)CNC(=O)c1cn(C2CCN(Cc3nc4ccccc4s3)CC2)nn1	.	i	-13.6%	3.1%	.	.
CC(=O)Nc1ccc(NC(=O)C2(C)Cc3c(-c4cccc(C(F)(F)F)c4)ccnc3O2)cc1 (stereo not given)	-14.5%	i	?	?	-8.4%	6.2%
Cc1cccc(C)c1NC(=O)CNC(=O)C(NC(=O)c1ccc(C(C)(C)C)cc1)C(C)C (stereo not given)	-7.0%	i	20.6µM*	?	2.4%	0.0%
O=S(=O)(NCC(c1cccnc1)N1CCN(c2ccccc2F)CC1)c1cccs1 (stereo not given)	20.4%	i	?	14.6µM*	-25.7%	-13.5%
CC(=O)Nc1ccc(-n2cc(-c3ccccc3)[nH]c2=S)cc1	.	i	?	-8.2%	0.4%	-8.1%

Compound activity (PubChem BioAssay)
